Inconclusive results are not listed. Active and inactive are the calls of the source. Unless noted, the call rests on the fitted dose curve; in most records, active means well fitted curve in the direction sought with a large enough effect in the repeat runs; inconclusive means weak or mixed curves; inactive means no such curve, though single readings can be large; an effect the other way counts as inactive or inconclusive.
Legend:
[1] = qHTS assay to identify small molecule antagonists of the TGF-beta/Smad signaling pathway - cell viability counter screen (AID 1346824); further: nearly all actives have a fitted effect of over 50% in size
Procedure, shortened: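 Cytotoxicity counter-screen run in the same wells as the beta-lactamase Smad reporter read: CellTiter-Glo luminescence after 30 min at room temperature. HEK 293T SBE-bla cells had 5 hr compound exposure at 37 C with TGF-beta1 (0.25 ng/mL stock).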

[2] = qHTS assay to identify small molecule agonists of the TGF-beta/Smad signaling pathway - cell viability counter screen (AID 1346829); further: top concentration of the series differs between compounds; nearly all actives have a fitted effect of over 45% in size
Procedure, shortened: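 In parallel with the Smad reporter read, viability of HEK 293T cells stably carrying SBE-bla is quantified by ATP luminescence following 5 hr compound treatment.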

[3] = qHTS assay to identify small molecule agonists of the TGF-beta/Smad signaling pathway (AID 1346859; active means well fitted activation curve with a large enough effect in the signal ratio in the repeat runs, not every such curve was filed as active; the % refers to the signal ratio; further: series mostly up to about 77 µM)
Procedure, shortened: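 Fluorescence (ex 405 nm; em 460 and 530 nm) was read 2 h after LiveBLAzer FRET substrate at RT. The preceding compound treatment of overnight-plated SBE-bla HEK293T cells lasted 5 h at 37 C.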

[4] = target: Thyrotropin-releasing hormone receptor (Homo sapiens) (UniProt P34981); assay: qHTS assay to identify small molecule agonists of the thyrotropin-releasing hormone receptor (TRHR) signaling pathway (AID 1346891; calls by dose curve; further: series mostly up to about 58 µM)
Thyrotropin-releasing hormone receptor (Homo sapiens), sequence (P34981 whole entry, looked up): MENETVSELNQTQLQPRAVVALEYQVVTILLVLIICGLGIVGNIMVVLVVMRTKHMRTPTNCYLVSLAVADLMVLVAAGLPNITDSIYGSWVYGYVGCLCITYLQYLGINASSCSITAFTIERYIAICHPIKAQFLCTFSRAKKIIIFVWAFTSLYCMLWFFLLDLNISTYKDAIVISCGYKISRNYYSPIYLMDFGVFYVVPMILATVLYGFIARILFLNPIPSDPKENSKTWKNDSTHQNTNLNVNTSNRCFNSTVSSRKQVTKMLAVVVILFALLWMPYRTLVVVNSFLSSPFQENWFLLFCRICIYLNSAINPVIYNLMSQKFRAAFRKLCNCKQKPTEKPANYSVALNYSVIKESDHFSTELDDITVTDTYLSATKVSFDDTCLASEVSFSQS
Procedure, shortened: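 Agonist-mode intracellular calcium readout: kinetic fluorescence over 3 min at 1 s intervals after compound addition to TRHR-HEK293 cells (18 h seeded, 2 h dye-loaded at 37 C). Fifteen concentrations, triplicates.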

[5] = Caspase-3/7 induction in HepG2 cells by small molecules, qHTS assay (AID 1346978); further: nearly all actives have a fitted effect of over 15% in size
Procedure, shortened: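 Caspase-3/7 induction was measured by Caspase-Glo 3/7 luminescence (30 min, room temperature) after a 17 hr compound exposure of wild-type HepG2 cells seeded at 2,000 per well and pre-incubated 5 hr.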

[6] = Caspase-3/7 induction in CHO-K1 cells by small molecules, qHTS cell viability counter screen (AID 1346979); further: nearly all actives have a fitted effect of over 35% in size; further: potency means the concentration at half of the fitted maximal effect
Procedure, shortened: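 Cytotoxicity counter screen: CellTiter-Fluor added to compound-treated wild-type CHO-K1 cells at 16 h (37C, 5% CO2), fluorescence measured 1 h later; same wells as caspase-3/7 measurement.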

[7] = Caspase-3/7 induction in CHO-K1 cells by small molecules, qHTS assay (AID 1346980); further: nearly all actives have a fitted effect of over 15% in size
Procedure, shortened: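 Luminescent Caspase-Glo 3/7 read (30min, room temperature) quantified apoptosis induction. Cells were wild-type CHO-K1, treated with compound for 17hr at 37 C and 5% CO2.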

[8] = Caspase-3/7 induction in HepG2 cells by small molecules, qHTS cell viability counter screen (AID 1346981); further: nearly all actives have a fitted effect of over 30% in size; further: potency means the concentration at half of the fitted maximal effect; on activity change, negative = cytotoxicity: series mostly up to about 92 µM
Procedure, shortened: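 HepG2, WT, 2,000 cells/well; 5 hr pre-incubation 37 C/5% CO2; compound pin-transferred from DMSO; 16 hr exposure; CellTiter-Fluor, 1 hr; fluorescence read.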

[9] = target: Cytochrome P450 2D6 (Homo sapiens) (UniProt P10635); assay: Cytochrome P450 Family 2 Subfamily D Member 6 (CYP2D6) small molecule antagonists: luciferase reporter qHTS assay (AID 1671196); further: nearly all actives have a fitted effect of over 50% in size; further: potency means the concentration at half of the fitted maximal effect; on activity change, negative = inhibition: series mostly up to about 120 µM
Cytochrome P450 2D6 (Homo sapiens), sequence (P10635 whole entry, looked up): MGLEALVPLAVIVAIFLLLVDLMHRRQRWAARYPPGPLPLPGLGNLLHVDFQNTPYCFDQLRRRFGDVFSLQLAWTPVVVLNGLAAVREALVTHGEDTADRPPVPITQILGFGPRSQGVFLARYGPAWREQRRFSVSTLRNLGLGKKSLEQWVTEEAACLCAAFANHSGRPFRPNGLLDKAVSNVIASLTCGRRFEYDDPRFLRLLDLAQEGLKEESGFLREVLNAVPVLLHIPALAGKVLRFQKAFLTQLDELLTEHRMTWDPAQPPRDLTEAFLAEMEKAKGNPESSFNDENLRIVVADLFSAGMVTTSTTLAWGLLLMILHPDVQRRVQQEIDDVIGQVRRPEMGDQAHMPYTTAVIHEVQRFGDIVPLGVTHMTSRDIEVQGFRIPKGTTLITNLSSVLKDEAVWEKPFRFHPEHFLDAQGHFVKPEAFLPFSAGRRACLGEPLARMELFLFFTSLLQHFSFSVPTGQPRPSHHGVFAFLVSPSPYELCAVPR
Procedure, shortened: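 Read-out is luminescence from luciferin formed by CYP2D6 turnover of a proluciferin substrate, recorded as relative luminescence units. Reactions ran 1 h at room temperature after NADPH regeneration solution was added.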

[10] = target: Cytochrome P450 2C19 (Homo sapiens) (UniProt P33261); assay: Cytochrome P450 Family 2 Subfamily C Member 19 (CYP2C19) small molecule antagonists: luciferase reporter qHTS assay (AID 1671197); further: nearly all actives have a fitted effect of over 65% in size; further: potency means the concentration at half of the fitted maximal effect; on activity change, negative = inhibition: series mostly up to about 120 µM
Cytochrome P450 2C19 (Homo sapiens), sequence (P33261 whole entry, looked up): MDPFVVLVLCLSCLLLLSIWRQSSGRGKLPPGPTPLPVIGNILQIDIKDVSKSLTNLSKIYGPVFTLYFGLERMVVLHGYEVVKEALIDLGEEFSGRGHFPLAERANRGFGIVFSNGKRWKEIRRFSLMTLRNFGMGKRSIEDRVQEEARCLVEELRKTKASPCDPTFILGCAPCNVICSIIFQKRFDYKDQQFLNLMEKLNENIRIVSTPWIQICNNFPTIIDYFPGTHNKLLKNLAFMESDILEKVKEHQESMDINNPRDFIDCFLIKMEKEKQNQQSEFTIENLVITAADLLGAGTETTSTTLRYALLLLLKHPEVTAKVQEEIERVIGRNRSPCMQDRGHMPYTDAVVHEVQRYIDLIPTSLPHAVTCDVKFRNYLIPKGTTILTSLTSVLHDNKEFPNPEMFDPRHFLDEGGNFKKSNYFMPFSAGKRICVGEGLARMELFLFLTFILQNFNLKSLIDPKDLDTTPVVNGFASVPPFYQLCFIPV
Procedure, shortened: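 Compounds were tested on CYP2C19 activity via proluciferin conversion to luciferin. The 37C, 1 h reaction followed NADPH addition; detection reagent stopped it.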

[11] = target: Cytochrome P450 2C9 (Homo sapiens) (UniProt P11712); assay: Cytochrome P450 Family 2 Subfamily C Member 9 (CYP2C9) small molecule antagonists: luciferase reporter qHTS assay (AID 1671198); further: nearly all actives have a fitted effect of over 50% in size; further: potency means the concentration at half of the fitted maximal effect; on activity change, negative = inhibition: series mostly up to about 120 µM
Cytochrome P450 2C9 (Homo sapiens), sequence (P11712 whole entry, looked up): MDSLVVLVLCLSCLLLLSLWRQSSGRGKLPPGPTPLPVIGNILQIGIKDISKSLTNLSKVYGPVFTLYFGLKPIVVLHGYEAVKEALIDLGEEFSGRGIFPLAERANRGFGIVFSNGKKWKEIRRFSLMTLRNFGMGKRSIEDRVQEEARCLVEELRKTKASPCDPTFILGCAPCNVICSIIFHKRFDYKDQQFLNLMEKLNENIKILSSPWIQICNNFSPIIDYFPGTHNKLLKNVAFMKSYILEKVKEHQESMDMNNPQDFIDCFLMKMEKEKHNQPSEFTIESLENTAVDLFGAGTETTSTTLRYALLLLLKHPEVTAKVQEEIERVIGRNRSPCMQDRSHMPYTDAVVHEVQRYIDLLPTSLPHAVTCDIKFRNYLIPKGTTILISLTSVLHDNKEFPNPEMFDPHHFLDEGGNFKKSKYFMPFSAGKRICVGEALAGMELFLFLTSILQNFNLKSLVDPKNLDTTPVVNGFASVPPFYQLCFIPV
Procedure, shortened: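 Enzyme-substrate mix preincubated with compound 10 min at room temperature; reaction started with NADPH regeneration solution, 1 h 37C. Luminescent luciferin product read after 20 min detection reagent.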

[12] = target: Cytochrome P450 1A2 (Homo sapiens) (UniProt P05177); assay: Cytochrome P450 Family 1 Subfamily A Member 2 (CYP1A2) small molecule antagonists: luciferase reporter qHTS assay (AID 1671199); further: nearly all actives have a fitted effect of over 50% in size; further: potency means the concentration at half of the fitted maximal effect; on activity change, negative = inhibition: series mostly up to about 120 µM
Cytochrome P450 1A2 (Homo sapiens), sequence (P05177 whole entry, looked up): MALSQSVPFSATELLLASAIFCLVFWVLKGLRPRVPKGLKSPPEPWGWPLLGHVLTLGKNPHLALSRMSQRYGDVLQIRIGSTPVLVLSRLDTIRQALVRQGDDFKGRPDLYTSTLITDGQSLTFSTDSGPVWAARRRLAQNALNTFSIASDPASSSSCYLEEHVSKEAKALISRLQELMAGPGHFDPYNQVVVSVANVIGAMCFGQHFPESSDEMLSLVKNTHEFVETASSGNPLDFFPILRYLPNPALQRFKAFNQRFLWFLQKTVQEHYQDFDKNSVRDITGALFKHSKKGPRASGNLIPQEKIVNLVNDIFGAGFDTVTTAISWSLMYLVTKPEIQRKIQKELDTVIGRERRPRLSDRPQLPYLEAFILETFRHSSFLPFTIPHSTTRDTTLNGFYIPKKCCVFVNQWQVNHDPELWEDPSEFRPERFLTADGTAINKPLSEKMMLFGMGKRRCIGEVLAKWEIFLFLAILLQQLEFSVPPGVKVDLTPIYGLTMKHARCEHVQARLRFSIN
Procedure, shortened: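 P450-Glo CYP1A2, 1536-well qHTS: enzyme/proluciferin substrate + cpd (DMSO), 10 min RT; NADPH regen, 1 h RT; detection reagent, 20 min; luminescence, RLU.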

[13] = target: Voltage-gated inwardly rectifying potassium channel KCNH2 (Homo sapiens) (UniProt Q12809); assay: Human Ether-a-go-go-Related Gene (hERG) channel small molecule antagonists: fluorescence cell-based qHTS assay (AID 1671200)
Voltage-gated inwardly rectifying potassium channel KCNH2 (Homo sapiens), sequence (Q12809 whole entry, looked up): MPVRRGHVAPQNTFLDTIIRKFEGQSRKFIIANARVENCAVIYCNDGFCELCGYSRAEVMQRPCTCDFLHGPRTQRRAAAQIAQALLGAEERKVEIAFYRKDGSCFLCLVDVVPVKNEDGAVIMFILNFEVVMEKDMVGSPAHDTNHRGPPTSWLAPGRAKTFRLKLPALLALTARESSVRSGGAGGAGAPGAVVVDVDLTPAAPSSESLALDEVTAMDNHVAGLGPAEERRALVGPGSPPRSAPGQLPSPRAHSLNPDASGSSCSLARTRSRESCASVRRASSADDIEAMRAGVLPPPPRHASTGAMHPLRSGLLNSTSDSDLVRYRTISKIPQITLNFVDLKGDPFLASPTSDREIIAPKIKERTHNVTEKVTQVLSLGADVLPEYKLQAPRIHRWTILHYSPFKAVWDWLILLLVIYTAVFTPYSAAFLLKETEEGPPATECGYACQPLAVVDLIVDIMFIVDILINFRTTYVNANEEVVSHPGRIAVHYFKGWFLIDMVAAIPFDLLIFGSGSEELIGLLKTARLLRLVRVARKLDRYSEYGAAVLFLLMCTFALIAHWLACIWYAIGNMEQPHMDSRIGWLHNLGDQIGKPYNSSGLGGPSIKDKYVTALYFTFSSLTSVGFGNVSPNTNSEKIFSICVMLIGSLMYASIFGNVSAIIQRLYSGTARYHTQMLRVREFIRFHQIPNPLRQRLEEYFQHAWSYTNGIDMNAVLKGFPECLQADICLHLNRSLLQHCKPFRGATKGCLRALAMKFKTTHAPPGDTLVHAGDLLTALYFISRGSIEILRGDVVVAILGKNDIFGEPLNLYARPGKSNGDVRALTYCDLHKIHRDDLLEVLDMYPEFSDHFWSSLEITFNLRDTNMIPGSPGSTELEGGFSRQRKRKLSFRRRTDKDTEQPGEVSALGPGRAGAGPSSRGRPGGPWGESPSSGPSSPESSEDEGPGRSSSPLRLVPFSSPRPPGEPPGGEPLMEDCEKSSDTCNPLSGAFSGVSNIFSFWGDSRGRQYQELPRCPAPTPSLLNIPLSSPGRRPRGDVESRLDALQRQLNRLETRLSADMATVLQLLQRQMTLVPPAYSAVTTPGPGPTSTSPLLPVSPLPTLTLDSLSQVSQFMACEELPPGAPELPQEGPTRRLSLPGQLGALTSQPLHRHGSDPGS
Procedure, shortened: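 Thallium flux as potassium surrogate: FluxOR II dye loaded 1 h at room temperature into hERG-expressing U2OS cells, then stimulus buffer added after 10 min. Kinetic 480 nm excitation/540 nm emission read, 2 min.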

[14] = target: Cytochrome P450 3A4 (Homo sapiens) (UniProt P08684); assay: Cytochrome P450 Family 3 Subfamily A Member 4 (CYP3A4) small molecule antagonists: luciferase reporter qHTS assay (AID 1671201)
Cytochrome P450 3A4 (Homo sapiens), sequence (P08684 whole entry, looked up): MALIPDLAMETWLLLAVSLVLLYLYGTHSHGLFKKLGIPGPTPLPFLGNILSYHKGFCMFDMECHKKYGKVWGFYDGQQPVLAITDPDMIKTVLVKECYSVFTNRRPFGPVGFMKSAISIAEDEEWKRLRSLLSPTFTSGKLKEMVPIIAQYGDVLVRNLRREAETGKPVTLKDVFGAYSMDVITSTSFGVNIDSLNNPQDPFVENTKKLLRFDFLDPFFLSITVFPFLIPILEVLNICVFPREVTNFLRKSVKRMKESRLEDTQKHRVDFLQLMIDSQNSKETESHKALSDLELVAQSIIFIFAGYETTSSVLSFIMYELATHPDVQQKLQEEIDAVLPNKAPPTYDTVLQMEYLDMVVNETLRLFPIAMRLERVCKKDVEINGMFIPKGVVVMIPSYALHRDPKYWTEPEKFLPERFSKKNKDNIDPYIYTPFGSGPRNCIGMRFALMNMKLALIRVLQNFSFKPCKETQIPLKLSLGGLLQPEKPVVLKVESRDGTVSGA
Procedure, shortened: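 Recombinant human CYP3A4 converts a proluciferin substrate to luciferin over 1 h at room temperature after NADPH regeneration solution is added (compound preincubated 10 min); detection reagent stops reaction, luminescence read 20 min later as relative units.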

[15] = target: Thyrotropin-releasing hormone receptor (Homo sapiens) (UniProt P34981); assay: qHTS assay to identify small molecule antagonists of the thyrotropin-releasing hormone receptor (TRHR) signaling pathway (AID 1346877; active means well fitted inhibition curve with a large enough effect in the repeat runs, not every such curve was filed as active; further: series mostly up to about 51 µM)
Procedure, shortened: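 Intracellular calcium fluorescence, read kinetically every second over 3 min, reports TRH-evoked signalling in HEK293 cells carrying TRHR. Test compounds were added 5 min ahead of a 1 nM TRH challenge.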

[16] = Human pregnane X receptor (PXR) small molecule agonists, qHTS cell viability counter screen (AID 1346977); further: nearly all actives have a fitted effect of over 50% in size
Procedure, shortened: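 Same-well viability read: CellTiter-Fluor added after 23 hr compound exposure, fluorescence measured 1 hr later. Cells were PXR-Luc HepG2 seeded at 2,000/well in 5% charcoal-stripped FBS medium, rested 5 hr before dosing at 37 C.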

[17] = target: Nuclear receptor subfamily 1 group I member 2 (Homo sapiens) (UniProt O75469); assay: Human pregnane X receptor (PXR) small molecule agonists, qHTS assay (AID 1346982); further: nearly all actives have a fitted effect of over 35% in size
Nuclear receptor subfamily 1 group I member 2 (Homo sapiens), sequence (O75469 whole entry, looked up): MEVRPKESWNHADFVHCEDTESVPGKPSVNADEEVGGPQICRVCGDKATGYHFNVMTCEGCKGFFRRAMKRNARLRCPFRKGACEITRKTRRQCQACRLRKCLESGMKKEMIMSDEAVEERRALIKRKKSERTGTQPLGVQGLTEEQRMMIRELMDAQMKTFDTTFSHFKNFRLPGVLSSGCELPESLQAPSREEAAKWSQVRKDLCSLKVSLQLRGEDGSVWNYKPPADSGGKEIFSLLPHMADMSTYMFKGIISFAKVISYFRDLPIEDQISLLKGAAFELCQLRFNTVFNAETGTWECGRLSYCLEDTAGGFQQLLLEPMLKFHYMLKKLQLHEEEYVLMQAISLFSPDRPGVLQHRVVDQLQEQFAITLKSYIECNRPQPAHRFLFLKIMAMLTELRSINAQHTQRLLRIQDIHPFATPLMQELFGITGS
Procedure, shortened: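 Luciferase signal from ONE-Glo (30 min, room temperature) measured activation of hPXR-driven CYP3A4 reporter expression in PXR-Luc HepG2 cells treated with compounds for 24 hr at 37 C.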

[18] = target: Nuclear receptor subfamily 1 group I member 2 (Rattus norvegicus) (UniProt Q9R1A7); assay: Rat pregnane X receptor (rPXR) activation by small molecules, qHTS assay (AID 1346983); conditions: rPXR luciferase reporter cells, One-Glo luminescence, 24 h; max activation: hits give high values; further: nearly all actives have a fitted effect of over 20% in size
Nuclear receptor subfamily 1 group I member 2 (Rattus norvegicus), sequence (Q9R1A7 whole entry, looked up): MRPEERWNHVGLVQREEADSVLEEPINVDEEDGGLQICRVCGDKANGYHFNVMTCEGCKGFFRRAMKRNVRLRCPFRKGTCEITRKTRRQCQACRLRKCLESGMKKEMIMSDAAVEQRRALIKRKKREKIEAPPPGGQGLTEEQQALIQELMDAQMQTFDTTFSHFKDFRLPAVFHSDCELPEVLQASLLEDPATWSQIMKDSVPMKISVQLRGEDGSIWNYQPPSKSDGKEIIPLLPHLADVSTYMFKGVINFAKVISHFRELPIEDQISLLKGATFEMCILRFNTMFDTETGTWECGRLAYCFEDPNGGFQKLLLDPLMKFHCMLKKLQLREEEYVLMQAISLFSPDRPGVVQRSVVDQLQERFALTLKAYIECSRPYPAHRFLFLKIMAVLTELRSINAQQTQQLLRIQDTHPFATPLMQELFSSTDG
Procedure, shortened: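 Luminescent readout (One-Glo luciferase, 30 min room temperature) followed 24 hr compound treatment at 37 C of rPXR cells plated 2,000 per well and preincubated 5hr; qHTS format with compounds delivered in DMSO.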

[19] = target: Nuclear receptor subfamily 1 group I member 2 (Homo sapiens) (UniProt O75469); assay: CYP3A4 induction through human pregnane X receptor (PXR) by small molecules, qHTS assay (AID 1346984); further: nearly all actives have a fitted effect of over 40% in size
Procedure, shortened: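 Luminescence readout: luciferase signal after One-Glo (30 min, room temperature), following 3 h at 37C with 3uM final Luciferin-IPA P450 substrate. Cells were DPX-2 (HepG2, PXR/CYP3A4-luc co-transfected) dosed for 24 h.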

[20] = target: Nuclear receptor subfamily 1 group I member 2 (Homo sapiens) (UniProt O75469); assay: Human pregnane X receptor (PXR) activation by small molecules, qHTS assay (AID 1346985); further: nearly all actives have a fitted effect of over 40% in size
Procedure, shortened: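 DPX-2 cells (HepG2 co-transfected with a PXR response element and a CYP3A4-promoter luciferase construct) were seeded at 2,000 per well, rested 5 hr at 37C, then exposed to DMSO-dissolved compounds for 24 hr. Activation was read as luciferase luminescence.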
On the % scale 0 is the no-effect control and ±100 the full control effect.

Cc1cccc(NC(=S)N(C)C)c1
active: Potency [10] 79.6 µM | Potency [12] 35.6 µM
inactive: outcome [1] | outcome [2] | outcome [3] | outcome [4] | outcome [5] | Potency [6] | outcome [7] | Potency [8] | Potency [9] | Potency [11] | Potency [13] | Potency [14]

Nc1cc(C(=O)O)ccc1Cl
inactive: outcome [1] | outcome [2] | outcome [3] | outcome [15] | Potency [16] | Potency [6] | outcome [7] | Potency [8] | Potency [9] | Potency [11] | Potency [13] | Potency [14]

CCC(=O)c1ccc(O)cc1
inactive: outcome [1] | outcome [2] | outcome [3] | outcome [4] | Potency [16] | outcome [5] | Potency [6] | outcome [7] | Potency [17] | Potency [9] | Potency [10] | Potency [11] | Potency [13] | Potency [14]

COc1ccc(N=Nc2cc(C)c(N=Nc3ccc(S(=O)(=O)O)cc3)cc2OC)cc1
active: Potency [6] 54.5 µM | Potency [8] 30.6 µM
inactive: outcome [1] | outcome [2] | outcome [3] | outcome [4] | outcome [5] | outcome [7] | Potency [13] | Potency [14]

N#CCCOCCOCCC#N
active: Potency [12] 39.9 µM
inactive: outcome [1] | outcome [2] | outcome [3] | outcome [4] | Potency [16] | outcome [7] | Potency [8] | Potency [9] | Potency [10] | Potency [11] | Potency [13] | Potency [14]

O=S1(=O)CCCC1
inactive: outcome [1] | outcome [2] | outcome [3] | outcome [4] | Potency [16] | outcome [5] | Potency [6] | outcome [7] | Potency [8] | Potency [17] | Potency [9] | Potency [10] | Potency [11] | Potency [13] | Potency [14]

C1=CCC(c2ccccc2)CC1 (stereo not drawn)
inactive: outcome [1] | outcome [2] | outcome [3] | outcome [4] | Potency [16] | outcome [5] | Potency [6] | outcome [7] | Potency [8] | Potency [17] | Potency [9] | Potency [10] | Potency [11] | Potency [13] | Potency [14]

CC(C)(C)c1ccc(C=O)cc1
inactive: outcome [1] | outcome [2] | outcome [3] | outcome [15] | Potency [16] | outcome [5] | outcome [7] | Potency [8] | Potency [9] | Potency [10] | Potency [11] | Potency [13] | Potency [14]

CC(C)C(=O)Nc1cccc(C(F)(F)F)c1
inactive: outcome [1] | outcome [2] | outcome [3] | outcome [15] | Potency [16] | outcome [7] | Potency [8] | Potency [17] | Potency [9] | Potency [10] | Potency [11] | Potency [13] | Potency [14]

O=C(Nc1cccc(C2=NCCN2)c1)Nc1cccc(C2=NCCN2)c1
inactive: viability change, negative = cytotoxic [1] -4.13% [at 15.8 µM] | activity change, negative = cytotoxicity [2] -14.4% [at 15.8 µM] | activation [3] 0.662% [at 15.8 µM] | activity change, negative = cytotoxicity [16] 1.2% [at 19 µM] | caspase activation [5] -0.792% [at 19 µM] | activity change, negative = cytotoxicity [6] 4% [at 19 µM] | caspase-3/7 activation [7] 0.277% [at 19 µM] | activity change, negative = cytotoxicity [8] 2.76% [at 19 µM] | activation [17] -0.413% [at 19 µM] | max activation [18] -0.171% | outcome [19] | Potency [20] | activity change, negative = inhibition [11] 0.456% [at 23.6 µM] | activity change, negative = inhibition [12] 12% [at 23.6 µM] | activity change, negative = inhibition [13] 4.21% [at 15.8 µM] | activity change, negative = inhibition [14] 41.3% [at 23.6 µM]
active: Potency [9] 16.9 µM

CCOC(=O)CC(CC(=O)OCC)(OC(C)=O)C(=O)OCC
inactive: outcome [1] | outcome [2] | outcome [3] | outcome [4] | Potency [16] | outcome [5] | Potency [6] | outcome [7] | Potency [9] | Potency [13] | Potency [14]
active: Potency [11] 28.3 µM
